# Source: PubChem BioAssay (National Center for Advancing Translational Sciences (NCATS))
# An excerpt weighted towards active compounds, which were near 2.3% of everything screened.
# Giardia kill: Small Molecules that selectively kill Giardia lamblia: qHTS; Giardia lamblia trophozoite viability; activity change, % at 7.66 µM, hits read low; 340,000 tested, 0.15% active; AID 540267, 2011; in the data active = activity change below about -80%; inconclusive = between about -30% and that limit;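 note: parasites exposed to compound for two days anaerobically before the ATP read; % is set by controls: 0 for no effect and ±100 for the full control effect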
#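 Giardia lamblia trophozoites (100 cells/well) were incubated with compounds for 48 h at 37 deg C under anaerobic conditions. Viability was read as ATP content by one-step luminescence after 15-30 min at room temperature.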
# FUS suppressor: qHTS for Suppressors of FUS Proteinopathy: Primary screen using FUS-linked yeast assay | 390,000 tested, 0.24% active | AID 1347120, 2019 | Potency, µM (top dose mostly 76.6 µM), usual class: activators | S. cerevisiae FUS-expressing, growth rescue, OD600, 24 h;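 note: potency is the fitted concentration of half-maximal effect; plate controls were DMSO vehicle for no effect and reference control for full effect; nearly all actives have a fitted effect of over 55% in size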
#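 Quantitative HTS measuring growth restoration of FUS-toxic yeast. Galactose-induced cells (OD 0.005) were exposed 24hr at 30C to compounds at several concentrations, then absorbance at 600 nm was recorded.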
# TRPV1 potentiator: HTS Assay for Compounds that Act as Potentiators of the Vanilloid Receptor 1 | TRPV1-expressing cells, Fluo-8 calcium influx, capsaicin EC20 potentiation | 320,000 tested, 0.02% active | potentiation, % at 8.33 µM; in the data active = potentiation above about 80%; inconclusive = between about 30% and that limit; note: 0% is about no effect
# Target sequence (Q8NER1 whole entry, looked up): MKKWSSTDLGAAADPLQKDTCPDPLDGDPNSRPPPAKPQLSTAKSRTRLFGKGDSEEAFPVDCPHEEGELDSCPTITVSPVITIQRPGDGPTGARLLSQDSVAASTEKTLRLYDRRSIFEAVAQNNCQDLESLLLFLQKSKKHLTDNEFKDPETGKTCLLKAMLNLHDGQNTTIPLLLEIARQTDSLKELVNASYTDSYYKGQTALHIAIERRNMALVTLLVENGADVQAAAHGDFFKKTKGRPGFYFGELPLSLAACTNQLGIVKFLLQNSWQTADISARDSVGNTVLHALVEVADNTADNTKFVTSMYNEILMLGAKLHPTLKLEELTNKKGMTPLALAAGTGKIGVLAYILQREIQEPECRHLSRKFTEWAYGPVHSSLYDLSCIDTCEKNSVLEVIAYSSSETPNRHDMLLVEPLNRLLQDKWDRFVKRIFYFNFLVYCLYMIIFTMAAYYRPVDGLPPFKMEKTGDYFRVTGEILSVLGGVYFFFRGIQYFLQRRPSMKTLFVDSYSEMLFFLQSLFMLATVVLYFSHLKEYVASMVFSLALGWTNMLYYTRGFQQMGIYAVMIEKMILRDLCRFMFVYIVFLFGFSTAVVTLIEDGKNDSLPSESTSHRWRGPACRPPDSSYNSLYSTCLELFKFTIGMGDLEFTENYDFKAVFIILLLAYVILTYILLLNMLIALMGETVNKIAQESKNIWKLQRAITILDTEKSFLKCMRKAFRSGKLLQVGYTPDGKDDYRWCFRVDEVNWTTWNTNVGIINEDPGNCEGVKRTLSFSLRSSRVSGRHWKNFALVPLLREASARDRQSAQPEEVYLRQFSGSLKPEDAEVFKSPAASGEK
#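 Fluo-8 calcium influx in TRPV1-expressing cells, kinetic read (ex 480/em 520 nm). Compound added and read 3 min for agonist activity, followed by capsaicin at EC20 final and 2 min further read for enhancement.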
# TRPV1 ag: HTS Assay for Compounds that Act as Agonists of the Vanilloid Receptor 1; TRPV1-expressing cells, Fluo-8 calcium influx, agonist mode; activation, % at 8.33 µM; 320,000 tested, 0.19% active; in the data active = activation above about 80%; inconclusive = between about 30% and that limit; note: 0% is about no effect
#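 Fluo-8 calcium influx in TRPV1-expressing cells, kinetic read (ex 480/em 520 nm). Compound added and read 3 min for agonist activity, followed by capsaicin at EC20 final and 2 min further read for enhancement.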
# ELG1 DNA repair: qHTS screen for small molecules that inhibit ELG1-dependent DNA repair in human embryonic kidney (HEK293T) cells expressing luciferase-tagged ELG1 | Potency, µM (series often up to 46.1 µM), for inactives: at the top dose activity change, negative = inhibition, hits mostly inhibitors | HEK293T ELG1-luciferase reporter, luminescence, 16 h; DNA damage induced by 5-fluorouridine | AID 504467, 2011 | 330,000 tested, 2.3% active; note: potency is the fitted concentration of half-maximal effect; % is set by controls: 0 for no effect and ±100 for the full control effect; nearly all actives have a fitted effect of over 55% in size
#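 In this reporter screen, reduction of luminescence relative to DMSO vehicle indicated activity. Compounds and 5-fluorouridine were added together to 2,000 cells per well, incubated for 16 hr at 37 °C, then developed with ONE-Glo.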
# * hit, by the source's call; i = inactive; ? = inconclusive; . = no result shown. Unless noted, calls come from the whole dose curve; as a rule, active = well fitted curve in the direction sought with a large enough effect; inconclusive = small, poorly fitted or top-dose-only effect, or another doubt; inactive = no such curve, though single readings can be large; an effect the other way counts as inactive or inconclusive.
SMILES,Giardia kill,FUS suppressor,TRPV1 potentiator,TRPV1 ag,ELG1 DNA repair
CCc1nnc(NC(=O)[C@@H](NC(=O)c2ccc(C(C)(C)C)cc2)C(C)C)s1,-1,28µM*,-5,3,-10%
COc1ccc(OC)c2c1C(=O)C(Cl)=C(Cl)C2=O,-15,i,-2,1,21µM*
O=C1C=C(NCc2ccccc2)c2ccccc2C1=O,-22,i,-1,1,12µM*
O=C(c1cccnc1)N1N=C(c2cccs2)CC1c1ccc(F)cc1 (stereo not drawn),4,i,-9,2,-12%
CCc1cc2c(COC(=O)c3cccc(S(C)(=O)=O)c3)cc(=O)oc2cc1O,-29,i,7,2,?
CCOC(=O)Cc1ccc(NC(=O)c2ccc(C(C)(C)C)cc2)cc1,?,i,-1,?,18µM*
CCC(C)Sc1cccc(-c2nc3cc(C)ccn3c2NCc2ccccc2)c1 (stereo not drawn),-8,?,14,93*,?
COc1ccc(-n2nc(-c3ccc(C)cc3)c3cnc4cc(F)c(F)cc4c32)cc1,.,i,.,.,.
Cc1cc(C)cc(OCC(=O)N/N=C/c2ccc([N+](=O)[O-])o2)c1,-88*,i,1,2,?
BrC(/C=N/Nc1nc(N2CCOCC2)nc(N2CCOCC2)n1)=C/c1ccccc1,7,i,-16,?,12µM*
O=[N+]([O-])C(/C=C(/Cl)[N+](=O)[O-])=C(N1CCCCC1)N1CCCCC1,-94*,i,-1,2,15%
O=C(c1cc2c(s1)-c1ccccc1S(=O)(=O)C2)N1CCN(Cc2ccccc2)CC1,2,i,?,1,13µM*
O=C(C1=C[C@@H](c2ccccc2)C[C@@H](OCCCCO)O1)N1CCN(Cc2ccc3c(c2)OCO3)CC1,14,i,-11,?,-28%
C[C@H](CO)N1C[C@H](C)[C@@H](CN(C)C(=O)Nc2ccc3c(c2)OCO3)Oc2c(NC(=O)Nc3ccc(C(F)(F)F)cc3)cccc2C1=O,9,22µM*,.,.,10µM*
O=C1C=CCC(/C=C/c2ccccc2)O1 (stereo not drawn),4,i,-1,4,18µM*
CCOc1ccccc1NC(=O)c1cc2cc(C)ccc2n1C,.,i,.,.,.
Cc1cccc(CCn2c(=O)c3ccccc3n(Cc3cccc(F)c3)c2=O)c1,.,i,.,.,.
CCOc1ccc(N2CC(c3nc4ccccc4n3Cc3cccc(Cl)c3)CC2=O)cc1 (stereo not drawn),.,i,.,.,.
Cc1cc(=O)n2nc(N3CCC(C(=O)Nc4ccc(Br)cc4F)CC3)sc2n1,.,i,.,.,.
Cc1cccc2cc(CN(Cc3ccco3)C(=O)NC3CCCCC3)c(=O)[nH]c12,-6,i,-31,-3,7.3µM*
CN(C)N1C(N)=C(C#N)C(c2ccccc2)C2=C1CC(C)(C)CC2=O (stereo not drawn),-1,i,-14,4,-29%
Cc1ccc(NC(=O)C(Cc2ccccc2)N2C(=O)C3C4CCC(C4)C3C2=O)cc1Cl (stereo not drawn),-14,i,-10,?,18µM*
Cc1cc(NCc2ccccn2)n2nc(C)c(-c3ccccc3)c2n1,18,i,-3,9,23µM*
O=C(Nc1nccs1)c1ccc(Br)c(S(=O)(=O)N2CCCC2)c1,-14,i,-10,16,-1%
CN(C)c1ccc(/C=N/N=C2/NC(=O)/C(=C/c3ccc([N+](=O)[O-])cc3)S2)cc1,-93*,i,2,-1,?
SMILES,Giardia kill,FUS suppressor,TRPV1 potentiator,TRPV1 ag,ELG1 DNA repair
O=C(Nc1cccc2ccccc12)c1ccc([N+](=O)[O-])o1,-98*,i,-29,?,?
O=C(NCCSCc1c(F)cccc1Cl)Nc1ccccc1,-9,i,17,83*,13%
O=C(NC1CC1)C1CCN(c2ccc(S(=O)(=O)N3CCOCC3)cc2Cl)CC1,10,i,.,.,-10%
Cc1cccc2cc(CN(Cc3ccccc3)Cc3nnnn3Cc3ccccc3)c(=O)[nH]c12,-24,.,.,.,.
Cc1cccc(NC(=O)C2CCN(c3cnccn3)CC2)c1,.,i,.,.,.
Cc1ccc(C)c2[nH]c(=O)c(CN(Cc3cccs3)C(=S)NCc3ccco3)cc12,9,.,-18,1,16µM*
COc1cc(CN2CCN(C(=O)c3ccc(-c4ccccc4)cc3)CC2)cc(OC)c1OC,13,i,-10,24,?
CCNC(=O)C1CCCN(C(=O)c2ccccc2)CC1 (stereo not drawn),.,i,.,.,.
CCOC(=O)C1CCCN(C(=O)CN2C(=O)/C(=C/c3ccc(OC)cc3)Oc3ccccc32)C1 (stereo not drawn),2,?,11,1,23µM*
CCC(=O)N1CCc2cc(CNS(=O)(=O)c3ccccc3F)ccc21,.,i,.,.,.
CCCn1c(-c2cc(OC)c(OC)c(OC)c2)nc2nc3ccccc3nc21,9,i,-8,2,16µM*
NC(=O)[C@@H]1CC2(CC(c3cccc(NC(=O)CC(c4ccccc4)c4ccccc4)c3)=NO2)CN1C(=O)COc1ccc(Cl)cc1 (stereo partly drawn),-5,?,-3,-1,13µM*
COc1cc(CNC(=O)c2sc3ncccc3c2-n2cccc2)cc(OC)c1OC,.,i,.,.,.
COCC(C)OC(=O)C(C#N)c1nc2ccccc2nc1N1CCN(Cc2ccccc2)CC1 (stereo not drawn),35,i,.,.,21µM*
Cc1c(-c2nsc(NC(=O)c3cccs3)n2)nnn1-c1ccc(Br)cc1,.,i,.,.,.
CCC1(c2ccc(Cl)cc2)NC(=O)N(Cc2ccc(C(=O)OC)cc2)C1=O (stereo not drawn),1,i,-9,18,21µM*
C/C(=N\NC(=S)Nc1ccc(C)c(C)c1)c1ccc(N2CCOCC2)cc1,-8,i,13,2,23µM*
COC(=O)/C=C1\SC(=Nc2ccc(OC)cc2)NC1=O,-8,i,0,5,5%
CNc1ncnc2c1cnn2-c1ccc(C)c(C)c1,.,i,.,.,.
CCN(CC)S(=O)(=O)c1ccc(NC(=O)[C@H](CSCc2ccccc2)N2Cc3ccccc3C2=O)cc1,-7,?,.,.,.
CCOCCn1c(CN2CCN(c3cccc(Cl)c3)CC2)nc2c1c(=O)n(C)c(=O)n2C,21,i,.,.,?
